Data: PubChem BioAssay (EPA / NIEHS)
Results filed as inconclusive are left out. Calls of active or inactive are those of the source. Rule for the calls, unless noted: active = hit-call score of the fitted dose curve at least 0.9, where 1 is the maximum; inactive = score below 0.9.

Columns and labels:
[1] = CCTE_Padilla_ZF_Score.Edema: CCTE's 144 Hour Post-fertilization zebrafish Assay Score for Edema Malformation, Padilla Lab (AID 2284406)
Procedure, shortened: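 Wild-type zebrafish embryos, one per well in Hanks' solution, dosed at 6-8 hpf, sealed and reared at 26C on a 14:10 h cycle; rinsed on 5 dpf. At 6 dpf, blinded assessors scored edema by stereomicroscopy.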

[2] = CCTE_Padilla_ZF_Score.Spine: CCTE's 144 Hour Post-fertilization zebrafish Assay Score for Spine Malformation, Padilla Lab (AID 2284407)
Procedure, shortened: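 Wild-type zebrafish embryos, one per well in Hanks' solution, dosed at 6–8 hpf in sealed plates at 26C, 14:10 h light:dark; rinsed at 5 dpf. Two blinded assessors scored spinal defects by stereomicroscopy at 6 dpf; fitted versus DMSO.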

[3] = CCTE_Padilla_ZF_Score.Swim_bladder: CCTE's 144 Hour Post-fertilization zebrafish Assay Score for Swim Bladder Malformation, Padilla Lab (AID 2284408)
Method: (§1) CCTE_Padilla_ZF_Phenotype_Score is a whole embryo, multiplexed assay using zebrafish ova exposed for 144 hours post fertilization on a 96-well plate.CCTE_Padilla_ZF_Score.Swim_bladder is one of one assay component(s) measured or calculated from the CCTE_Padilla_ZF_Phenotype_Score assay. It is designed to make measurements of zebrafish development as detected with brightfield microscopy of developing zebrafish embryos.Data from the assay component CCTE_Padilla_ZF_Score.Swim_bladder was analyzed into 1 assay endpoints. This assay endpoint, CCTE_Padilla_ZF_Score.Swim_bladder, was analyzed in the positive analysis fitting direction relative to DMSO as the negative control and baseline of activity. Using a type of viability reporter, gain-of-signal activity can be used to understand changes in developmentals as they relate to the whole embryo. To generalize the intended target to other relatable targets, this assay endpoint is annotated to the zebrafish development intended target family, where the subfamily is swim bladder morphogenesis.
(§2) Zebrafish husbandry: Wild type adult zebrafish (Danio rerio; undefined outbred stock obtained from Aquatic Research Organisms, Hampton, NH, 03842) were housed in an AAALAC-approved animal facility at 28C with a 14:10 h light: dark cycle (lights on at 08:30 h). Adult fish (2-3 females per male; density = 15-20 adults per tank) were kept in one of several 9-liter (L) flow-through colony tanks (Aquaneering Inc., San Diego, CA). All adults in a colony tank were placed in a 2 L (static) breeding tank (Aquatic Habitats, Apopka, FL) one hour prior to light onset. Typically, adults from two to three colony tanks were mated on the same day. Two hours after light onset the adults were returned to the colony tank. All embryos were gathered from each breeder tank, pooled, and placed in a 28C water bath for 2 h, followed by two washes with 0.06% bleach (v/v) in 10% Hanks' Balanced Salt Solution (13.7 mM NaCl 0.54 mM KCl, 25 uM Na2HPO4, 130 uM CaCl2 100 um MgSO4 and 420 um NaHCO3,), hereafter referred to as Hanks' solution, for 5 min in order to remove any residual bacteria or fungi. Immediately following washing, the embryos were examined, and healthy embryos were separated from dead or unfertilized eggs and moved into fresh Hanks'. Chemical exposures: Zebrafish embryos were exposed in 96-well plates. Between 6- and 8-hours post fertilization (hpf), healthy embryos (with chorions) were transferred, one embryo per well, into 96 well (0.5 mL) microtiter plates (Cell Culture-Treated, Flat-Bottom Microplate 96 well [Corning Costar, Kennebunk, ME; Cat 09-761-145]) filled with 200 uL of Hanks' solution. A random number generator was used to assign the order in which the rows of embryos were plated in 96 well plates each week. After plating, the embryos were dosed with 0.8 uL of the chemical dosing solution then immediately sealed with AlumaSeal II (Excel Scientific Inc, Victorville, CA) to prevent volatilization of the chemicals, and then placed in a leakproof secondary container. These containers were placed in an incubator maintained on a 14:10 h light: dark cycle at 26C for rearing. On 5 dpf, live larvae were gently moved out of the plate with test chemicals and into a new 96 well mesh plate (Millipore Corp., Bedford, MA) with just the Hanks' solution. Once within the mesh well plate, the animals were rinsed with 400 uL of fresh Hanks' three times, and then the plates were covered with a non-adhesive material (Microseal A, BioRad, Hercules, CA), plate lid added, and then plate sides wrapped in Parafilm (PM992, Bermis Company, Neenah, WI), and returned to the incubator. […]

[4] = CCTE_Padilla_ZF_Score.Position: CCTE's 144 Hour Post-fertilization zebrafish Assay Score for Position, Padilla Lab (AID 2284409)
Procedure, shortened: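 Wild-type zebrafish embryos (with chorions) exposed singly from 6–8 hpf in sealed wells of Hanks' solution at 26C, rinsed at 5 dpf. At 6 dpf, blinded assessors scored abnormal water-column position by brightfield stereomicroscopy, relative to DMSO.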

[5] = CCTE_Padilla_ZF_Score.Living: CCTE's 144 Hour Post-fertilization zebrafish Assay Score for Viability, Padilla Lab (AID 2284410);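 note: larval death at 6 dpf judged by absent heartbeat or coagulation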
Method: as §1, with “plate.CCTE_Padilla_ZF_Score.Living” for “plate.CCTE_Padilla_ZF_Score.Swim_bladder”, “CCTE_Padilla_ZF_Score.Living” for “CCTE_Padilla_ZF_Score.Swim_bladder”, “CCTE_Padilla_ZF_Score.Living,” for “CCTE_Padilla_ZF_Score.Swim_bladder,”, “embryonic mortality.” for “swim bladder morphogenesis.”
as §2

[6] = CCTE_Padilla_ZF_Score.Tail: CCTE's 144 Hour Post-fertilization zebrafish Assay Score for Tail Malformation, Padilla Lab (AID 2284414)
Procedure, shortened: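 Wild-type zebrafish embryos, one per well in 200 uL 10% Hanks', dosed at 6-8 hpf, sealed, and kept at 26 C on a 14:10 h light cycle. Chemical was rinsed out at 5 dpf. Blinded brightfield scoring of tail defects followed at 6 dpf.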

[7] = CCTE_Padilla_ZF_Score.Blood_pooling: CCTE's 144 Hour Post-fertilization zebrafish Assay Score for Blood Pooling, Padilla Lab (AID 2284415)
Procedure, shortened: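 Wild-type outbred zebrafish embryos, one per well in 10% Hanks', exposed from 6–8 hpf in sealed plates at 26C on 14:10 h light:dark, rinsed at 5 dpf. Blinded stereomicroscope scoring of blood pooling at 6 dpf; gain-of-signal versus DMSO.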

[8] = CCTE_Padilla_ZF_Score.Any: CCTE's 144 Hour Post-fertilization zebrafish Assay Score for Any Mortality or Malformation, Padilla Lab (AID 2284416)
Procedure, shortened: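 Wild-type zebrafish embryos with chorions, one per well in 10% Hanks' from 6–8 hpf, dosed in sealed plates at 26 C, 14:10 h light:dark; rinsed at 5 dpf; blinded scoring at 6 dpf for death or malformation, versus DMSO.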

[9] = tested on: SRY-box transcription factor 2 (SOX2) Protein Expression, Deisenroth Lab, SOX2 (gene 6657); experiment: CCTE_Deisenroth_DEVTOX-GLR_Endo_SOX2: CCTE's DevTox GLR-Endo Assay Evaluation of SRY-box transcription factor 2 (SOX2) Protein Expression, Deisenroth Lab (AID 2284412; active = hit-call score of the fitted dose curve at least 0.9, where 1 is the maximum)
Procedure, shortened: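 RUES2-GLR human pluripotent cells were seeded 24 h, then differentiated 48 h with two chemical exposures 24 h apart. Cells were fixed, nuclei stained and imaged by high-content microscopy. Endpoint is %SOX2+ cells over cell count, minus 0.2% DMSO control; 10-point series 1 nM–200 uM.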

[10] = tested on: SRY-box transcription factor 17 (SOX17) Protein Expression, Deisenroth Lab, SOX17 (gene 64321); experiment: CCTE_Deisenroth_DEVTOX-GLR_Endo_SOX17: CCTE's DevTox GLR-Endo Assay Evaluation of SRY-box transcription factor 17 (SOX17) Protein Expression, Deisenroth Lab (AID 2284413)
Procedure, shortened: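 RUES2-GLR human pluripotent cells were differentiated toward endoderm for 48 h and received two compound doses 24 h apart (1 nM - 200 uM, 10 points). High-content imaging of fixed cells gave the percent SOX17+ cells per cell count, expressed as percent change versus 0.2% DMSO.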

| SMILES | outcome [1] | outcome [2] | outcome [3] | outcome [4] | outcome [5] | outcome [6] | outcome [7] | AC50 [8] | outcome [9] | outcome [10] | outcome [8] | AC50 [5] |
| --- | --- | --- | --- | --- | --- | --- | --- | --- | --- | --- | --- | --- |
| O=C(O)C(F)(F)C(F)(F)C(F)(F)C(F)(F)C(F)(F)C(F)(F)C(F)(F)C(F)F | inactive | inactive | inactive | inactive | inactive | inactive | inactive | 88.5 µM (active) |  |  |  |  |
| CC(C)Cc1ccc(C(C)C(=O)O)cc1 (stereo unspecified) |  |  |  |  |  |  |  |  | inactive | inactive |  |  |
| O=C(O)c1ccccc1O |  |  |  |  |  |  |  |  |  | inactive |  |  |
| C=C(F)C(=O)OC(C(F)(F)F)C(F)(F)F | inactive | inactive | inactive | inactive | inactive | inactive | inactive |  |  |  | inactive |  |
| O=S(=O)(O)C(F)(F)C(F)(F)OC(F)(F)C(F)(F)F | inactive | inactive | inactive | inactive | inactive | inactive | inactive |  |  |  | inactive |  |
| O=C(O)C(F)(F)OC(F)(F)C(F)(F)OC(F)(F)C(F)(F)C(F)(F)C(F)(F)F | inactive | inactive | inactive | inactive |  | inactive | inactive |  |  |  | inactive | 81.2 µM (active) |
| C=C(C)C(=O)OCCC(F)(F)C(F)(F)C(F)(F)C(F)(F)C(F)(F)C(F)(F)C(F)(F)C(F)(F)F | inactive | inactive | inactive | inactive | inactive | inactive | inactive |  |  |  | inactive |  |
| OCC(F)(OC(F)(F)C(F)(OC(F)(F)C(F)(F)C(F)(F)F)C(F)(F)F)C(F)(F)F (stereo unspecified) | inactive | inactive | inactive | inactive |  | inactive | inactive | 31.8 µM (active) |  |  |  | 35.4 µM (active) |
